# PubChem BioAssay (NCI)
# Compounds without any hit were thinned out: in the full panel of roughly 83,000, 20% have a hit.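 How to read the values: 0–100, growth inhibition (40 = 60% inhibited); 0, no net growth; -100 to 0, cell death (-40 = 40% of starting cells died; -100 = all dead).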 Values without a mark were called inactive. Calls of active or inactive are those of the source. The calls were made as follows: active = growth percent below 10; inactive = the rest.
# System: HL-60(TB) leukemia
# Test: NCI-60 one-dose screen, 48 h (100 = growth as untreated, 0 = no growth, -100 = all killed)
# Conditions: 10 µM unless noted
row,SMILES,growth
1,O=C(Cn1cncn1)Nc1ccc(-c2nc3ccccc3s2)cc1,102%
2,COc1ccc(/C=C/C(=O)c2ccc([N+](=O)[O-])cc2)cc1,82%
3,NCCOc1ccccc1/C=C1\c2ccccc2-c2ccc([N+](=O)[O-])cc21,-59.3% (active)
4,Nc1ccc(Sc2ccc3c4c2cccc4c(=O)n2c4ccccc4nc32)cc1,18.2%
5,Nc1nc(N)c2cc(Sc3ccc4ccccc4c3)ccc2n1,31.4%
6,O=C(Nc1cccc([N+](=O)[O-])c1)c1ccc2ccccc2c1O,39.4%
7,C=CCN1C(=O)c2ccccc2C1=O,101%
8,CCN1CCN(c2cc(C)nc(N(CCNc3ccnc4cc(Cl)ccc34)Cc3ccc4c(c3)OCO4)n2)CC1,-61.8% (active)
9,CCn1c(Sc2nnc(Nc3ccccc3)s2)nc2c1c(=O)n(C)c(=O)n2C,113%
10,NCCCNc1nc2ccc(Cl)cc2c2c(=O)c3cc(F)ccc3sc12,34.9%
11,COc1ccc2[nH]cc(/C=C3/C(=O)Nc4ccc(Cl)cc43)c2c1,53.4%
12,CCCNC(=O)Oc1ccc(/C(=C(/CC)Cc2ccccc2)c2ccc(OCCN(CC)CC)cc2)cc1,53.3%
13,C[C@@H]1O[C@@H](O[C@H]2[C@@H](OC(=O)[C@]34CCC(C)(C)C[C@H]3C3=CC[C@@H]5[C@@]6(C)C[C@H](O)[C@H](O[C@@H]7O[C@H](CO)[C@@H](O)[C@H](O)[C@H]7O)[C@@](C)(CO)[C@@H]6CC[C@@]5(C)[C@]3(C)C[C@H]4O)OC[C@@H](O)[C@@H]2O)[C@H](O)[C@H](O[C@@H]2OC[C@@H](O)[C@H](O[C@@H]3OC[C@](O)(CO)[C@H]3O[C@@H]3OC[C@@H](O)[C@H](O)[C@H]3O)[C@H]2O)[C@H]1O[C@@H]1OC[C@](O)(CO)[C@H]1O,21.4%
14,N=C(N)c1ccc(-c2ccc(-c3ccc(Cl)c(Cl)c3)s2)cc1,-32% (active)
15,CN1CCN(c2nc(C3=C(c4c[nH]c5ccccc45)C(=O)NC3=O)c3ccccc3n2)CC1,30.7%
16,CN(C)CCCC(=O)Nc1ccc(Cn2nnc3c2C(=O)c2nnn(Cc4ccc(NC(=O)CCCN(C)C)cc4)c2C3=O)cc1,8.78% (active)
17,CCNC(=O)N1CCc2c(Br)c3c(c(OC)c2C1Cc1ccc(OC)cc1)OCO3 (centres undefined),7.48% (active)

row,SMILES,growth
1,COc1ccc2c(c1)N(CCO)C1=C(C(=O)OC1)C2c1ccc(OC)c(OC)c1 (centres undefined),-2.68% (active)
2,COc1cccc2c1Cc1ccccc1-2,97.5%
3,CCCCn1c2cc(OCc3cn(-c4ccc(Cl)cc4)nn3)ccc2c2ccnc(C)c21,-46.5% (active)
4,COc1ccc2c(c1)C(CC(=O)NN)CCC2 (centres undefined),113%
5,COc1ccc(Oc2ccc(/C=C/C(=O)c3cc4ccccc4oc3=O)cc2)cc1,31.1%
6,O=c1oc2c3ccc4cnccc4c3[nH]c2c2ccccc12,27.1%
7,COc1nc(Nc2cccc(C(F)(F)F)c2)nc(OC)n1,92.7%
8,COc1ccc(C(C)C=O)cc1 (centres undefined),96.9%
9,Cc1[nH]c(C2CC(c3ccc(C(F)(F)F)c(F)c3)=NN2c2ccccc2)c(C)c1C(=O)NCC(F)(F)F (centres undefined),87.6%
10,O=C(Nc1ncc(Cc2ccc(Cl)cc2)s1)C1=NCCCCN1,97%
11,CCOC(=O)C1=C(C)N=C2SC=C(c3ccc(F)cc3)N2[C@H]1c1cn(-c2ccccc2)nc1-c1ccc(Cl)cc1,88.3%
12,CCOC(=O)c1c(C)nc2c(c1N)/C(=C/c1ccc[nH]1)C(=O)N2Cc1ccc(C(F)(F)F)cc1,96.7%
13,CSc1ccc2c(c1)C(N1CCN(C)CC1)Cc1ccccc1S2 (centres undefined),52.7%
14,C=C1C(=O)O[C@H]2[C@H]1CC/C(CNC(=O)/C=C/c1ccccc1F)=C\CC[C@@]1(C)O[C@@H]21,-31.9% (active)
15,COc1cc2c(cc1-c1c(C)noc1C)ncc1nc(C3CCC(F)(F)CC3)n([C@H](C)COC(F)F)c12,23.5%
16,O=C(Nc1ccc2c(c1)-c1ccccc1C2)C1CC(=O)N(c2ccc3c(c2)OCO3)C1 (centres undefined),112% [50 µM]
17,CC(=O)OC[C@H]1OC(Sc2sc(C(=O)c3ccc(Br)cc3)c(N)c2-c2nc3ccccc3s2)[C@H](OC(C)=O)[C@@H](OC(C)=O)[C@H]1OC(C)=O (some centres undefined),105%
